# How the values were obtained:
# [1] = biological target: Protein kinase C gamma type (Homo sapiens) (UniProt P05129); settings: at 1 µM;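 note: each value is an averaged percent inhibition of the enzyme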
# [2] = biological target: T1, Protein kinase C iota type (Homo sapiens) (UniProt P41743); settings: at 0.1 µM
# T1 sequence (whole entry): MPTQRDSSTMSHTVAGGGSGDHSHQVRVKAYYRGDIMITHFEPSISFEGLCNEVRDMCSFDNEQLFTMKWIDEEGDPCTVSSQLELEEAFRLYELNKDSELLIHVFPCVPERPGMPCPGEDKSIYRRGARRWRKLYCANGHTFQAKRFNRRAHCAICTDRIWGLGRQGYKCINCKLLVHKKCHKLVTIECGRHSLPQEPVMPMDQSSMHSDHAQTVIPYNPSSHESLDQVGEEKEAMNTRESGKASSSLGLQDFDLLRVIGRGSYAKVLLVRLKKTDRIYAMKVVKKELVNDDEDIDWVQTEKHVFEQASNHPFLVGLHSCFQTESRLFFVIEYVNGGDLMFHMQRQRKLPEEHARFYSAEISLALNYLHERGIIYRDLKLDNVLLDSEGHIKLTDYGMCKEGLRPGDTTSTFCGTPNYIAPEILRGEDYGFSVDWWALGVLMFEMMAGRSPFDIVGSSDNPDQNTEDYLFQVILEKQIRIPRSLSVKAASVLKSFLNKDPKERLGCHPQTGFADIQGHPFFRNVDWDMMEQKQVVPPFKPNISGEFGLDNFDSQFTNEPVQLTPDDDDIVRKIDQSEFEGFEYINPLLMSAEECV
# [3] = biological target: T1, Protein kinase C iota type (Homo sapiens); settings: at 1 µM
# [4] = biological target: Protein kinase C theta type (Homo sapiens) (UniProt Q04759); settings: at 0.1 µM
# [5] = biological target: Protein kinase C theta type (Homo sapiens) (UniProt Q04759); settings: at 1 µM
# [6] = biological target: Protein kinase C beta type (Homo sapiens) (UniProt P05771); settings: at 0.1 µM
# [7] = biological target: Protein kinase C beta type (Homo sapiens) (UniProt P05771); settings: at 1 µM
# [8] = biological target: T2, Serine/threonine-protein kinase D1 (Homo sapiens) (UniProt Q15139); settings: at 0.1 µM
# T2 sequence (whole entry): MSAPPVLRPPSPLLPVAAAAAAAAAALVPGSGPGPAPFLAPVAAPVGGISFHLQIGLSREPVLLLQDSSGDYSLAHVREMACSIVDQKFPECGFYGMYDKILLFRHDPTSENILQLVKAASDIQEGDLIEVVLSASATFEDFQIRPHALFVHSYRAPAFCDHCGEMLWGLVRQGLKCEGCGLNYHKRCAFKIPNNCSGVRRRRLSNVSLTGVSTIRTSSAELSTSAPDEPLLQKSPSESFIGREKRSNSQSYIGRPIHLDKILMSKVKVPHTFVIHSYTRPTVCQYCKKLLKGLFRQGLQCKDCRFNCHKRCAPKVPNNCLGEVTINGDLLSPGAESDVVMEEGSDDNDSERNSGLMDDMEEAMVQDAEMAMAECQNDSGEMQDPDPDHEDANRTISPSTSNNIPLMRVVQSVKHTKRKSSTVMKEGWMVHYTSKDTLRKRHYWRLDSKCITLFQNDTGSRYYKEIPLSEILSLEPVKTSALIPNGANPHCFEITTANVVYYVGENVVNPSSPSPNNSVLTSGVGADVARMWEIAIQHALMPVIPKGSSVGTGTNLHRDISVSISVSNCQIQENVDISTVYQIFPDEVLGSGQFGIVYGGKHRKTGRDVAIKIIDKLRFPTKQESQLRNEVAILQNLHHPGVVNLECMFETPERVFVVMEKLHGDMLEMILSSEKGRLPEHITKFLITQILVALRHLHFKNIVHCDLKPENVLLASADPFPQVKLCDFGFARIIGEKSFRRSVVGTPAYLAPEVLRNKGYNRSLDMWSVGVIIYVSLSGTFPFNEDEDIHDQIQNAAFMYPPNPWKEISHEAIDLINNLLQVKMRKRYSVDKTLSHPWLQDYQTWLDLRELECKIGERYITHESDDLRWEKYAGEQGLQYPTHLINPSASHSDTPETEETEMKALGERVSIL
# [9] = biological target: T2, Serine/threonine-protein kinase D1 (Homo sapiens); settings: at 1 µM
# [10] = biological target: T3, Serine/threonine-protein kinase D2 (Homo sapiens) (UniProt Q9BZL6); settings: at 0.1 µM
# T3 sequence (whole entry): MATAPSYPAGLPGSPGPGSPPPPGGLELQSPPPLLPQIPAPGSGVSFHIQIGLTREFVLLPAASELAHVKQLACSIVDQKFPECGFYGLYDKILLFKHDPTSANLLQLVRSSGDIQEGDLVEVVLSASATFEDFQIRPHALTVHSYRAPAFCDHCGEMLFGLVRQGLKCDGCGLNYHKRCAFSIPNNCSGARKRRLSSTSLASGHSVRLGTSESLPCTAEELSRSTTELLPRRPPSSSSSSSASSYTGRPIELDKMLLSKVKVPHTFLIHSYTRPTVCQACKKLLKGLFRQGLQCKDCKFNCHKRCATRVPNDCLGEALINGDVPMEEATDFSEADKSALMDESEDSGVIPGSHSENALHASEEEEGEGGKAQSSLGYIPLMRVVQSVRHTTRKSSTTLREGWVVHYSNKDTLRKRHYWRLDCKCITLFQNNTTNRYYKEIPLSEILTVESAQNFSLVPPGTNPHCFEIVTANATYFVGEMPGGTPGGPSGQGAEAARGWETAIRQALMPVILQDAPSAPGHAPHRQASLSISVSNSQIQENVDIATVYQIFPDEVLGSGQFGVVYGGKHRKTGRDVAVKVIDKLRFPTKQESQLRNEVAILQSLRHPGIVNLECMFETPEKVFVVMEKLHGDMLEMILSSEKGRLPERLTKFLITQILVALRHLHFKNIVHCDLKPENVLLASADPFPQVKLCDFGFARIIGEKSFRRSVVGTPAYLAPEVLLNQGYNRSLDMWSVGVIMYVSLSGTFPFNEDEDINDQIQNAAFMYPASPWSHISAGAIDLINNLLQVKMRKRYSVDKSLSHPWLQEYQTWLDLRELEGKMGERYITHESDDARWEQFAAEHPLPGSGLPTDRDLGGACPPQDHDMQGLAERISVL
# [11] = biological target: T3, Serine/threonine-protein kinase D2 (Homo sapiens); settings: at 1 µM
# [12] = biological target: T4, Serine/threonine-protein kinase D3 (Homo sapiens) (UniProt O94806); settings: at 0.1 µM
# T4 sequence (whole entry): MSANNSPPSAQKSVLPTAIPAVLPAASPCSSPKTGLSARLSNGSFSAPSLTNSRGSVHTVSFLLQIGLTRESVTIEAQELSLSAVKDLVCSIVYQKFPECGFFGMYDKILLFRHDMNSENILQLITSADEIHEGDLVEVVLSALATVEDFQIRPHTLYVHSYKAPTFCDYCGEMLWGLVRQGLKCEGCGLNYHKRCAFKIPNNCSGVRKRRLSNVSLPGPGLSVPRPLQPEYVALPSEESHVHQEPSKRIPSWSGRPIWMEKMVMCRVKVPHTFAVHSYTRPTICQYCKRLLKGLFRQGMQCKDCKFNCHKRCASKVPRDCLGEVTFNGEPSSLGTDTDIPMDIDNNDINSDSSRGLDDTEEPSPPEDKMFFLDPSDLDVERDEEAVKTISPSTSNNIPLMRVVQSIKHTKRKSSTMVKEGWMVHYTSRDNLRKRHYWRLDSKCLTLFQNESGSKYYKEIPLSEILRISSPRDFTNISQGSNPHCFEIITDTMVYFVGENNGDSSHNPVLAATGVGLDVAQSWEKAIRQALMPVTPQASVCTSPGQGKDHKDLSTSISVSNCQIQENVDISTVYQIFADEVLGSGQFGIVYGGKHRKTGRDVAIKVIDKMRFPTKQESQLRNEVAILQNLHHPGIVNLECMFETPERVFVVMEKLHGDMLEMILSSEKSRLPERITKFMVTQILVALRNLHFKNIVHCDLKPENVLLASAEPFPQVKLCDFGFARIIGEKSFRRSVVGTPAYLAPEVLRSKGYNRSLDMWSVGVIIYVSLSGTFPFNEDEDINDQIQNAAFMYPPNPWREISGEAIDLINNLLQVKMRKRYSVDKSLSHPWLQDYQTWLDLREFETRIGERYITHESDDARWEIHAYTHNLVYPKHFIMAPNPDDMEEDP
# [13] = biological target: T4, Serine/threonine-protein kinase D3 (Homo sapiens); settings: at 1 µM
# [14] = biological target: T5, cGMP-dependent protein kinase 1 (Homo sapiens) (UniProt Q13976); settings: at 0.1 µM
# T5 sequence (whole entry): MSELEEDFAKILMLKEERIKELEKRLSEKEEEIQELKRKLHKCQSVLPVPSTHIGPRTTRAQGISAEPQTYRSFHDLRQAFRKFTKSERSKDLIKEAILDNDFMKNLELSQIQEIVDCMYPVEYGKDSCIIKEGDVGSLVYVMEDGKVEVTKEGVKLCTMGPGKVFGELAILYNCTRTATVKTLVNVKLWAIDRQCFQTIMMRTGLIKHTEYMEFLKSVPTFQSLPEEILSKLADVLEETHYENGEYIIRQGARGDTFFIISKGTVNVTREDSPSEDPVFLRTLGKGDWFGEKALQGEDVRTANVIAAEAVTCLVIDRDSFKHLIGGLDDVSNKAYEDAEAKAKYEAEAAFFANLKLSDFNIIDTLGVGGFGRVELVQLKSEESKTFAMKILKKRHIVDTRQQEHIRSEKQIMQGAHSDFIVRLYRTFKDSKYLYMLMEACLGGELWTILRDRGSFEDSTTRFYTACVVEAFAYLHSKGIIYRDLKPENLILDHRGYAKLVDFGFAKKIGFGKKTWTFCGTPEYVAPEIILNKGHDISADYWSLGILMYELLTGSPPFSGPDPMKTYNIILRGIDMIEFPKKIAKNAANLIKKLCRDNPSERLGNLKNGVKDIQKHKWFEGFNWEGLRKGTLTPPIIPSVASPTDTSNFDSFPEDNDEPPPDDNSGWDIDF
# [15] = biological target: T5, cGMP-dependent protein kinase 1 (Homo sapiens); settings: at 1 µM
# [16] = biological target: T6, cGMP-dependent protein kinase 2 (Homo sapiens) (UniProt Q13237); settings: at 0.1 µM
# T6 sequence (whole entry): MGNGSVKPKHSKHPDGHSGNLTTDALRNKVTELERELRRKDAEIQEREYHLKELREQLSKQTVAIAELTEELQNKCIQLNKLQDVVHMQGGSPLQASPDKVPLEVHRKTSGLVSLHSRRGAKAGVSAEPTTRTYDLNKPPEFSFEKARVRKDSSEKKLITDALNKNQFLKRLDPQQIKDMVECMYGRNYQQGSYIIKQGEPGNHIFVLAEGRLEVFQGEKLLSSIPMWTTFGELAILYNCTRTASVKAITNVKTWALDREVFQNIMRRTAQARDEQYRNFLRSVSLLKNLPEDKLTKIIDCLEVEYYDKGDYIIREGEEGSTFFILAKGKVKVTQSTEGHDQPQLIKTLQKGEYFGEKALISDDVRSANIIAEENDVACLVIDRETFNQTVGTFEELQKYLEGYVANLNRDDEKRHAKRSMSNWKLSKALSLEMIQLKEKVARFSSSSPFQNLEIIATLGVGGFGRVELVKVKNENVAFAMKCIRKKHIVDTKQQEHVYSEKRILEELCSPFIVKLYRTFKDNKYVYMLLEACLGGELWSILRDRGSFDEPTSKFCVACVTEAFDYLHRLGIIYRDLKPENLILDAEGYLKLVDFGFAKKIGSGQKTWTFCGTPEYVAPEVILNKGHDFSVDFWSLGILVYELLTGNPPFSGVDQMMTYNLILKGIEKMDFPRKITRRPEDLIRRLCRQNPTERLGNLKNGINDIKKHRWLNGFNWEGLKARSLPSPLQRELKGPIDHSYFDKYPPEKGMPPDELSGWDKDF
# [17] = biological target: T6, cGMP-dependent protein kinase 2 (Homo sapiens); settings: at 1 µM
# [18] = biological target: T7, cAMP-dependent protein kinase catalytic subunit PRKX (Homo sapiens) (UniProt P51817); settings: at 0.1 µM
# T7 sequence (whole entry): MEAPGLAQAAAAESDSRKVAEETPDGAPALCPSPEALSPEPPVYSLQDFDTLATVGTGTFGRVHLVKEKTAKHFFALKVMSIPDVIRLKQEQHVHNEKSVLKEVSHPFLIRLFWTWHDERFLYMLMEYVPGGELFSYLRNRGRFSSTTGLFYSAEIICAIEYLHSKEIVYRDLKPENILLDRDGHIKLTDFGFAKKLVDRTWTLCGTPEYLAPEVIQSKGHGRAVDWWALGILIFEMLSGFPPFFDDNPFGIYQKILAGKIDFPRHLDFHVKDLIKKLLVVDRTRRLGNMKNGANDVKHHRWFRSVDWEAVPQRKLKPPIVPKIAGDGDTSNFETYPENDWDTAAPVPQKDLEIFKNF
# [19] = biological target: T7, cAMP-dependent protein kinase catalytic subunit PRKX (Homo sapiens); settings: at 1 µM
# [20] = biological target: Rho-associated protein kinase 1 (Homo sapiens) (UniProt Q13464); settings: at 0.1 µM;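 note: values are mean percent inhibition of ROCK1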
# Chain of Rho-associated protein kinase 1 (Homo sapiens) (Q13464 2-1354 limits assumed): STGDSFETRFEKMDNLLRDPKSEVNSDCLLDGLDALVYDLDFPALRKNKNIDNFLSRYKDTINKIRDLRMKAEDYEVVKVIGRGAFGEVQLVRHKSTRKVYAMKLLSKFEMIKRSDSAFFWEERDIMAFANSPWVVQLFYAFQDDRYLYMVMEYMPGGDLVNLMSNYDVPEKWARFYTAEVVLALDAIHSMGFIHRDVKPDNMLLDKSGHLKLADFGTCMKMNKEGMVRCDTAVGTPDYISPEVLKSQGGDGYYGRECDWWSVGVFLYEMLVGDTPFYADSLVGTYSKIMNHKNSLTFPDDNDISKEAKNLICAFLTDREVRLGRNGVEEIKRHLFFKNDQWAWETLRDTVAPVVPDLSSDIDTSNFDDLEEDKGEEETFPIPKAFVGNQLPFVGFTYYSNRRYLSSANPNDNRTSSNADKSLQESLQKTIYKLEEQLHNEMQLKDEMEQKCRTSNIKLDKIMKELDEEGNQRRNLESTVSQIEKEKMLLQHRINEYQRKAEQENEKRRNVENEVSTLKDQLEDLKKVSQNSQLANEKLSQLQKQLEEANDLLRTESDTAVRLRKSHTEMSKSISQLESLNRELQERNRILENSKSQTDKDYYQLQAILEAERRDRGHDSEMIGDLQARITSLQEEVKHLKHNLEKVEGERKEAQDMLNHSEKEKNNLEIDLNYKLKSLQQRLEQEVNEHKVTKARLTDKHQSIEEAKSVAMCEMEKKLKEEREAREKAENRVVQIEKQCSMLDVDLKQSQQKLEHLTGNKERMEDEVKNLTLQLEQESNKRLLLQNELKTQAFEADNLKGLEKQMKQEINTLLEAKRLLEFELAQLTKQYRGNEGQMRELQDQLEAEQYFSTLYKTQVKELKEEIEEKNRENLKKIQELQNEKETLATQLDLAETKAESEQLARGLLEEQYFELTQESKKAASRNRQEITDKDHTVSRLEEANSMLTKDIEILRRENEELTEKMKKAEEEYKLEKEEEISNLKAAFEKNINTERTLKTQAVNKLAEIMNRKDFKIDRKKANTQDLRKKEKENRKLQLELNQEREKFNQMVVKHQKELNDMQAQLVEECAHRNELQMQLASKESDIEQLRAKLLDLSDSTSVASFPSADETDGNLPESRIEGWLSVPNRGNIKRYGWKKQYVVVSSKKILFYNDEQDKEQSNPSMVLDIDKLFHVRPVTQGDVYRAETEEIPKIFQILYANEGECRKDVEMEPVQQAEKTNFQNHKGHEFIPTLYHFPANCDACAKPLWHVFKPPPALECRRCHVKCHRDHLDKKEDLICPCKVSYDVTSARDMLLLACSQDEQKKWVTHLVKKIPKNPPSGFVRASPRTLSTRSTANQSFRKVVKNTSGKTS
# Chain of Protein kinase C theta type (Homo sapiens) (Q04759 whole entry, looked up): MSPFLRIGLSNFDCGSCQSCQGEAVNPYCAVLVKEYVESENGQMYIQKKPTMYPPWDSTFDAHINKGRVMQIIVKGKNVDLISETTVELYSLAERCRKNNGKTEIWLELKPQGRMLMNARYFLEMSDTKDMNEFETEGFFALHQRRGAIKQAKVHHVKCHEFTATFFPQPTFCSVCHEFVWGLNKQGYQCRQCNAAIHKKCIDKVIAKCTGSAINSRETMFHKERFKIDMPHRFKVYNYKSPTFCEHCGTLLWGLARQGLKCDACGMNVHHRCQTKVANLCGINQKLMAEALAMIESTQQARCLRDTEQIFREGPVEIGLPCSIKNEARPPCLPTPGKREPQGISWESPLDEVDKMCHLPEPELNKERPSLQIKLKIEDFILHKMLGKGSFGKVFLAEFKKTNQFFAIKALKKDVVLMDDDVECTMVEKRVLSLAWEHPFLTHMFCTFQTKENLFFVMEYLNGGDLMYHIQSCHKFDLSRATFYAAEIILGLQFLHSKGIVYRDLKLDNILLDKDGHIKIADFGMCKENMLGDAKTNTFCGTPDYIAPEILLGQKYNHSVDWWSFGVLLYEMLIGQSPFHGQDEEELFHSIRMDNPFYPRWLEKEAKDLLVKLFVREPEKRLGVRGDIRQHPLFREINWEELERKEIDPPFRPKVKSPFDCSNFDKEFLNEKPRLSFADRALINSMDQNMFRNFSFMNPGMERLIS
# Chain of Protein kinase C beta type (Homo sapiens) (P05771 2-671 limits assumed): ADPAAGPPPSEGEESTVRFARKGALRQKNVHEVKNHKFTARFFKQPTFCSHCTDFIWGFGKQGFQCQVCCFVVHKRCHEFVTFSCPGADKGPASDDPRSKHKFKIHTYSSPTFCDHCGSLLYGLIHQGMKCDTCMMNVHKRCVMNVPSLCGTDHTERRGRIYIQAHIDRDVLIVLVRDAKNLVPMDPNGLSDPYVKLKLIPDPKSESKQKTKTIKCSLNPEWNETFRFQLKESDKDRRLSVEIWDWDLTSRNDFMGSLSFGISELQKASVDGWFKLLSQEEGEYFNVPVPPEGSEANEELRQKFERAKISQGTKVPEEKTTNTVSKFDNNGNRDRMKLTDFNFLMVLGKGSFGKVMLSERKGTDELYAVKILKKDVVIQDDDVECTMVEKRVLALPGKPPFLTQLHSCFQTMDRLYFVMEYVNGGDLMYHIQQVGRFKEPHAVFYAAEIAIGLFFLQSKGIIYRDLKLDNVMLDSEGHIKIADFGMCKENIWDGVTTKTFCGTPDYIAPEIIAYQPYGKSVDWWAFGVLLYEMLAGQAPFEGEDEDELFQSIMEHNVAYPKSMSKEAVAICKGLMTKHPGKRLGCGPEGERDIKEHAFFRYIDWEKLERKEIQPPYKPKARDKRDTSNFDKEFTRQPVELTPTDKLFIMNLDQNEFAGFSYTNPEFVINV
structure (smiles),measurement,setting,value
O=C1NC(=O)C(c2ccccc2Cl)=C1Nc1cccc(O)c1,inhibition,[1],1.06%
same,inhibition,[2],1.73%
same,inhibition,[3],3.13%
same,inhibition,[4],1.38%
same,inhibition,[5],3.85%
same,inhibition,[6],2.15%
same,inhibition,[7],14.5%
same,inhibition,[8],2.34%
same,inhibition,[9],4.55%
same,inhibition,[10],1.91%
same,inhibition,[11],2.71%
same,inhibition,[12],2.73%
same,inhibition,[13],2.86%
same,inhibition,[14],2.17%
same,inhibition,[15],3.29%
same,inhibition,[16],1.54%
same,inhibition,[17],4.57%
same,inhibition,[18],2.14%
same,inhibition,[19],4.07%
same,inhibition,[20],3.29%

# Reference: ChEMBL document CHEMBL1961873, “Compounds: GSK PKIS; Assays: Nanosyn kinase panel” (2012)
